Bioassay records from PubChem BioAssay.
AI-2 QS modul = Vibrio harveyi AI-2 quorum sensing modulators, primary screen, JMH597 strain, luminescence/OD600 ratio | activity change, % at 7.5 µM | 0.4% of 300,000 active | AID 2094, 2009 | Vibrio harveyi JMH597 AI-2 luminescence/OD600 ratio, 9 h; hits give low values; strain lacks LuxN and CqsS sensors; 0 = neutral-control median; in the data active = activity change below about -75%, passing the limit was not always enough; inconclusive = no clear call, values can overlap the other calls;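 note: luminescence divided by OD600 gain over 9 h not by final OD600 alone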
AddAB inh = growth inhibition of E. coli expressing H. pylori AddAB, primary screen, AddAB inhibitor project, absorbance; inhibition, % at 11.9 µM; 0.29% of 330,000 active; AID 435030, 2010; in the data active = inhibition above about 12%;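 note: 0% = vehicle wells of infected cells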
phage Ecoli inh = growth loss of phage-infected E. coli, primary screen, RecBCD inhibitor project, absorbance, with phage, HTS; inhibition, % at 11.9 µM; 0.26% of 360,000 active; AID 651602, 2012; in the data active = inhibition above about 11%
E coli growth-1 = E. coli growth inhibition, primary screen, OD600; OD600 absorbance (test concentration not listed); Escherichia coli growth, 23 h; hits give low values; 0.21% of 330,000 active;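 active = OD600 absorbance below the run mean of sample wells minus 3.6 SD, in any replicate, cut at about 0.56 in these data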
E coli growth-2 = E. coli V3065 growth inhibition, primary screen, counter-screen for AddAB inhibitor project, absorbance, OD600; 18 h; inhibition, % at 11.9 µM; 0.27% of 330,000 active;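 active = inhibition above the campaign's mean inhibition across all tested compounds plus 3 SD, cut at about 9.9% in these data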;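 note: uninfected addAB+ strain grown without phage in ampicillin broth; 0% = DMSO wells and 100% = ciprofloxacin 0.95 µg/ml wells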
Tat export inh = E. coli Tat export inhibitors, primary screen, MC4100, TorA-mCherry reporter, fluorescence, single point. inhibition, % at 10 µM. 0.036% of 340,000 active;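 active = mean replicate inhibition at least 50% and at least half of replicates individually reaching 50%; inconclusive = only one of the two criteria met; inactive = neither criterion met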;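 note: exported cargo escapes ClpAP degradation while cytoplasmic cargo is degraded and loses fluorescence; 0% = median of neutral control wells and 100% = median of NaSCN control wells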
JMH597 growth = Vibrio harveyi growth inhibition, confirmation, counter-screen for AI-2 quorum sensing project, JMH597 strain, OD600 absorbance. 1% of 750 active. AID 2726, 2010. 9 h; lacks LuxN and CqsS sensors. shares compounds with AI-2 QS modul. growth inhibition, % at 7.5 µM;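 active = every replicate shows growth inhibition above 50%; inconclusive = at least half, but not all, replicates pass that cutoff; inactive = fewer than half of replicates pass it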
BB721 const-QS lum = luminescence inhibition in constitutive-on V. harveyi, confirmation, counter-screen for LuxS inhibitor project, strain BB721, luminescence readout; shares compounds with AI-2 QS modul; Vibrio harveyi BB721 luminescence, 9 h; inhibition, % at 7.5 µM; 95% of 750 active;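 active = inhibition above about 80% in every replicate, not just on average, limit read from the data; inconclusive = at least half of replicates past the limit, but not all; inactive = fewer than half of replicates past the limit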
BB721 growth rt = growth inhibition of V. harveyi BB721, confirmation, cytotoxicity control for AI-2 quorum sensing inhibitors, strain BB721, absorbance OD600 | shares compounds with AI-2 QS modul | Vibrio harveyi BB721 growth, 9 h | growth inhibition, % at 7.5 µM | 3% of 750 active | AID 2728, 2010;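 active = every replicate shows growth inhibition above 50%; inconclusive = at least half but not all replicates above 50% inhibition; inactive = under half of replicates above 50% inhibition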
JMH597 AI-2 mod = Vibrio harveyi AI-2 signaling luminescence modulation – JMH597 strain, confirmation; shares compounds with AI-2 QS modul; Vibrio harveyi JMH597 AI-2 quorum sensing luminescence, 9 h; luxN and CqsS knockout, AI-2 only; inhibition, % at 7.5 µM; 97% of 750 active; AID 2736, 2010;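 active = every replicate shows more than 75% inhibition of signal versus neutral control wells; inconclusive = half to three quarters of replicates exceed 75% inhibition; inactive = fewer than half of replicates exceed 75% inhibition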
Active calls of the source: *; u = inconclusive; x = not tested or not shown. Compounds with a hit are over-represented: about 0.79% of the library has one in this group of screens.

SMILES	AI-2 QS modul	AddAB inh	phage Ecoli inh	E coli growth-1	E coli growth-2	Tat export inh	JMH597 growth	BB721 const-QS lum	BB721 growth rt	JMH597 AI-2 mod
Cc1noc(NS(=O)(=O)c2ccc(NC(=O)C(C)(C)C)cc2)c1C	3	1	5	0.68	1	-5	x	x	x	x
Cc1ccc(OCc2cc(C(=O)NC(C)Cc3cccnc3)no2)cc1C (configuration not stated)	38	4	3	0.67	-1	3	x	x	x	x
N#Cc1ccc(COC(=O)C2CC(=O)N(CCc3ccccc3)C2)cc1 (configuration not stated)	x	x	1	0.63	x	-1	x	x	x	x
O=C(COC(=O)c1ccc(Cl)s1)c1cc2ccccc2o1	-95*	1	4	0.68	-2	7	21	99*	29	99*
O=c1c(Cl)c(Cl)cnn1Cc1nnc(-c2ccc(Cl)cc2)o1	-91*	x	3	0.66	x	-7	-23	98*	22	99*
O=C(Cn1c(=O)sc2ccccc21)Nc1ccc(S(=O)(=O)N2CCCC2)cc1	-97*	2	0	0.67	1	-10	15	99*	2	99*
CC(CCC(C)C)=NNC(=O)COc1ccccc1-c1ccccc1	x	x	x	0.72	x	x	x	x	x	x
Cc1ccc(CNC(=O)C2CCN(S(=O)(=O)c3cccnc3)CC2)cc1	u	-3	1	0.72	-2	-1	29	93*	8	95*
O=C(O)c1cccnc1Sc1ccc(Br)cc1	-84*	2	1	0.66	0	3	20	97*	44	97*
Cc1cc(C(=O)NNC(=O)Nc2cccc(C(F)(F)F)c2)no1	-90*	3	3	0.71	1	-8	-7	98*	-14	98*
Cc1noc(C)c1S(=O)(=O)Nc1ccc2c(c1)C(=O)N(C(C)CO)CC(C)C(CN(C)S(=O)(=O)c1ccccc1)O2 (configuration not stated)	x	x	x	0.68	x	x	x	x	x	x
CC1CCC/C(=C\c2ccccc2)C1=NO (configuration not stated)	x	x	x	0.7	x	x	x	x	x	x
COc1cc2nc(Nc3ccc(C)c(Cl)c3)nc(N)c2cc1OC	44	1	3	0.59	1	-15	x	x	x	x
O=C(COc1ccccc1F)Nc1ccc(S(=O)(=O)NCc2ccco2)cc1	-92*	3	5	0.69	2	0	29	99*	-12	99*
O=C(Nc1ccc(Oc2cccc3ccccc23)cc1)c1ccco1	-88*	3	5	0.67	2	2	32	95*	45	93*
CN(C)S(=O)(=O)c1ccc(Oc2ccccc2)cc1	-93*	4	4	0.65	2	4	-8	84*	-56	99*
O=C(Nc1cccc(C(F)(F)F)c1)C1CCN(S(=O)(=O)c2cccnc2)CC1	-83*	1	2	0.7	-1	-11	-29	92*	28	94*
O=C(OC1CCCCC1)c1ccc(NC(=O)c2ccco2)cc1	-79*	3	0	0.71	3	2	25	85*	u	90*
C#CCOCCOCCOCCNc1nc(N2CCOCC2)nc(N2CCN(C(=O)C(Cc3ccc(O)cc3)n3cc(C(N)CC(C)C)nn3)CC2)n1 (configuration not stated)	x	x	x	0.68	x	x	x	x	x	x
CCC(C)C(C)=NNC(=O)CNS(=O)(=O)c1ccc([N+](=O)[O-])cc1 (configuration not stated)	x	x	x	0.68	x	x	x	x	x	x
O=C(NN=Cc1cc(Cl)cc(Cl)c1O)c1ccncc1	x	x	x	0.6	x	x	x	x	x	x
Clc1ccc(OCc2cc(-c3ccccc3)no2)cc1Cl	u	2	3	0.64	2	15	-16	97*	-25	98*
CC(C)=CC(=O)OCC(=O)Nc1cccc([N+](=O)[O-])c1	-89*	3	2	0.67	4	-4	11	95*	4	97*
CCCc1nnc(NC(=O)CCN2C(=O)c3ccccc3C2=O)s1	-87*	0	-1	0.75	0	-4	13	94*	34	96*
Cc1ccc(CCC(=O)Nc2ccc([N+](=O)[O-])cc2)o1	-91*	1	1	0.68	0	-11	9	97*	-14	98*
SMILES	AI-2 QS modul	AddAB inh	phage Ecoli inh	E coli growth-1	E coli growth-2	Tat export inh	JMH597 growth	BB721 const-QS lum	BB721 growth rt	JMH597 AI-2 mod
O=c1c2ccccc2nc(N/N=C/c2ccc(O)cc2)n1O	6	2	2	x	2	-5	x	x	x	x
Cc1occc1C(=O)NNC(=O)Nc1ccc(Cl)c(Cl)c1	-86*	-1	5	0.66	-2	5	16	93*	5	94*
C[C@]1(C(=O)NCCN2CCOCC2)C=CC(Cc2ccccc2)N1C(=O)c1ccccc1 (some centres not stated)	x	x	x	0.69	x	x	x	x	x	x
O=C(c1cc(-c2ccc(O)cc2)on1)N1CCCCCC1	-78*	4	-3	0.69	-1	3	3	93*	-5	96*
COc1ccc(C(O)=C2C(=O)C(=O)N(c3nc(C)c(C)s3)C2c2ccco2)cc1 (configuration not stated)	x	x	x	0.73	x	x	x	x	x	x
Cc1cccc(NC(=O)CO/N=C/c2ccc3c(c2)OCO3)c1	-89*	3	4	x	0	-5	12	96*	22	97*
COC(=O)c1ccc(NC(=O)Nc2ccc(F)cc2F)cc1	18	5	7	0.71	0	-1	x	x	x	x
O=C(CN1C(=O)S/C(=C\c2ccc(O)cc2)C1=O)c1ccccc1	8	1	3	x	0	-12	x	x	x	x
c1ccc(C2C3CN(Cc4cccnc4)C(c4ccccc4)C34CC2(c2cccnc2)C4)cc1 (configuration not stated)	x	x	x	0.7	x	x	x	x	x	x
COc1cccc(C=Nn2nnnc2N)c1OCC#N	x	x	x	0.71	x	x	x	x	x	x
COc1cc(/C=N/NC(=O)Cn2cnc3ccccc3c2=O)ccc1O	-89*	2	-1	x	-1	-1	-7	95*	-17	97*
COC(=O)c1cccc(NC(=S)NCc2ccc(Cl)cc2)c1	-83*	4	5	0.7	3	-1	-24	90*	3	92*
